Assay results published in PubChem BioAssay AID2551 (National Center for Advancing Translational Sciences (NCATS), 2010).
Out of some 310,000 compounds screened, about 17,000 (5.5%) were called active. Another 11% or so got no clear call; they are omitted. Calls come from the whole dose curve; as a rule, active = well fitted inhibition curve with a large enough effect; inconclusive = small, poorly fitted or top-dose-only effect, or effect the other way; inactive = no such curve, though single readings can be large or run the other way. For the sample, actives were picked, then their nearest neighbours and some compounds at random.

Each compound was assayed against Nuclear receptor ROR-gamma (Mus musculus) (UniProt P51450) (assay: qHTS for inhibitors of ROR gamma transcriptional activity). Settings: Drosophila S2 Gal4-RORgamma UAS-luciferase reporter, 20 h; series mostly up to 53.6 µM; activity change, negative = inhibition: at the top concentration.
Description: NIH Molecular Libraries Probe Production Network [MLPCN] NIH Chemical Genomics Center [NCGC] MLPCN Grant: R03 DA026211-01 Assay Provider: Dan Littman, New York University Assay Overview: The retinoic acid-related orphan receptor (ROR) gamma is a transcription factor that has a central role in the differentiation of Th17 cells, a subset of T helper cells that secrete the inflammatory cytokines IL-17, IL-17F, and IL-22. Th17 cells have been implicated in graft versus host disease, autoimmune disease and asthma. ROR gamma is induced in naive T helper cells in the presence of TGF-beta combined with IL-6, IL-21, or IL-23, and thereafter directs the expression of the Th17 lineage cytokines. To study the mechanism of action of ROR gamma, an insect cell-based assay was screened. This Drosophila Schneider cell line was stably transfected with two vectors: a gene expressing a fusion of the Gal4 DNA binding domain and ROR gamma transactivation domain under the control of the metallothionine promoter and a Photinus luciferase reporter regulated by the Gal4 binding site enhancer, UAS. […] Small molecule inhibitors of ROR gamma activity are detected by a decrease in luciferase reporter activity.
Assay Protocol Summary: For screening, 600 cells in 4 uL/well were dispensed into white solid 1536-well plates (Grenier) using a solenoid-based dispenser. Following transfer of 23 nL compound or DMSO vehicle by a pin tool, the plates were incubated 1 hr at ambient temperature, and 1 uL/well copper sulfate (700 uM final concentration) was added. The plates were centrifuged 15 s at 1000 RPM and incubated 20 hr at ambient temperature. After addition of 1.5 uL Photinus luciferase detection reagent, the plates were incubated 10 min at ambient temperature and then read by an ViewLux (Perkin Elmer) to detect luminescence. Keywords: NIH Roadmap, MLPCN, MLI, MLSMR, qHTS, NCGC, qHTS, nuclear hormone receptor, retinoic acid-related orphan receptor, ROR gamma
% is set by controls: 0 for no effect and ±100 for the full control effect; potency is the fitted concentration of half-maximal effect.
Note: nearly all actives have a fitted effect of over 60% in size.

Nuclear receptor ROR-gamma (Mus musculus), sequence (P51450 whole entry, looked up, the tested form may be a part): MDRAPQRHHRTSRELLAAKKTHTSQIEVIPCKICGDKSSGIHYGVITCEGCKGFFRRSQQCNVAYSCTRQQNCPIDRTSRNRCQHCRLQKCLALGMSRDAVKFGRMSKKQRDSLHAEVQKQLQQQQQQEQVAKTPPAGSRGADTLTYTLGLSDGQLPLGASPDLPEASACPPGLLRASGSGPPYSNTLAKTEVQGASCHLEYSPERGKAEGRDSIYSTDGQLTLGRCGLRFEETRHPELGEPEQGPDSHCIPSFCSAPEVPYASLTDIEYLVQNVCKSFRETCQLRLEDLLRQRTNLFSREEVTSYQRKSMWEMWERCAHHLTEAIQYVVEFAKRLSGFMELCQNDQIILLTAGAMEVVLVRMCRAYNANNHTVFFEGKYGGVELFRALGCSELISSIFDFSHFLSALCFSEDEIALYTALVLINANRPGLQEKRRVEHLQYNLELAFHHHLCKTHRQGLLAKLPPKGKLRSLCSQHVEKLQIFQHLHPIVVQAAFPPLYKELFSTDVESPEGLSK

SMILES	activity change, negative = inhibition	Potency
O=C1CSC(=S)N1/N=C/c1ccc(O)c([N+](=O)[O-])c1	–	8.91 µM (active)
CCN(c1cccc(C)c1)S(=O)(=O)c1ccc(-c2coc(C)n2)cc1	3.96% (inactive)	–
COc1ccc(-c2cn3ccc(C)cc3n2)cc1	–	3.16 µM (active)
COc1ccc(NC(=O)c2cc(-c3cc(OC)c(OC)c(OC)c3)nc3ccccc23)c(OC)c1	32.5% (inactive)	–
CC(=O)c1ccc(NC(=O)c2sc3nc4n(c(=O)c3c2C)CCCCC4)cc1	34.7% (inactive)	–
Nc1nnn(CC(=O)N/N=C/c2ccc(O)cc2)n1	-0.319% (inactive)	–
Cc1cnc(CN(C)C(=O)CC2C(=O)NCCN2Cc2cccc(F)c2F)[nH]1 (stereo not given)	-20.8% (inactive)	–
COc1ccc2c(c1)C(NS(=O)(=O)OCC(Cl)(Cl)Cl)CCC2 (stereo not given)	-9.1% (inactive)	–
COc1c(Cl)cc(C(=O)Nc2ccc(Cl)cn2)cc1Cl	-2.59% (inactive)	–
COC(=O)C1=CN(Cc2ccc(OC)cc2)C=C(C(=O)OC)C1c1ccc(O)c(OC)c1	2% (inactive)	–
O=C(N/N=C/c1cccnc1)c1ccc(NC(=O)c2ccc(F)cc2)cc1	-2.69% (inactive)	–
COCCN1CCn2c(nc3cc(NS(C)(=O)=O)ccc32)C1	9.64% (inactive)	–
COC(=O)[C@@H]1CCCN1C(=O)c1cc(COc2cccc3cccnc23)on1	-12.3% (inactive)	–
COc1ccc(NC(=O)CC2C(=O)NC3CCCCC3N2C(=O)c2ccc(F)cc2)cc1 (stereo not given)	8.91% (inactive)	–
Cc1ccc(S(=O)(=O)NNC(=O)Nc2cccc3ccccc23)cc1	2.09% (inactive)	–
CC(=O)Nc1nc2ccccc2n1Cc1ccc(C)cc1	–	1.26 µM (active)
CCc1nc(N2CCN(C(C)=O)CC2)c2c3c(sc2n1)CCCC3	27.6% (inactive)	–
CC(C)(C)C1CCC(=NNC(=O)c2ccc(Br)o2)CC1 (stereo not given)	-20.7% (inactive)	–
CCCC(=O)N1CCN(c2nnc(-c3ccc(C)cc3)c3ccccc23)CC1	-3% (inactive)	–
Cc1ccc(-n2[nH]c(C)c(/C=N/NC(=O)c3cccc([N+](=O)[O-])c3)c2=O)cc1C	–	1.12 µM (active)
COC(=O)c1ccc(NC(=O)CSc2nc(N)c(NC(=O)c3ccc(Br)o3)c(=O)[nH]2)cc1	5.56% (inactive)	–
Cn1sc(NC(=O)c2ccccc2)nc1=O	4.29% (inactive)	–
COc1ccc(CCN2CC(C(=O)NCCN3CCNC3=O)CCC2=O)cc1 (stereo not given)	-12.8% (inactive)	–
CCCCCc1ccc(-c2ccc(C(=O)O)cc2)nc1	–	6.31 µM (active)
CC(CC(=O)Nc1ccc(F)cc1F)S(=O)(=O)c1ccc2c(c1)NC(=O)CO2 (stereo not given)	18.2% (inactive)	–
CC1CCCC(C)N1C(=O)CSc1nnnn1C1CCCC1 (stereo not given)	5% (inactive)	–
CC(C)c1cc(C(=O)N/N=C/c2ccoc2)c(O)c(C(C)C)c1	–	5.62 µM (active)

SMILES	activity change, negative = inhibition	Potency
COc1cccc(C(=O)Nc2ccc(N3CCCC3)cc2)c1	7.72% (inactive)	–
COc1ccc(-n2c(=O)[nH]c3cc(C(=O)NCCc4ccc(OC)c(OC)c4)ccc3c2=O)c(OC)c1	27.9% (inactive)	–
Cc1ccnc(NS(=O)(=O)c2ccc(NC(=O)c3oc4ccccc4c3C)cc2)n1	44.6% (inactive)	–
C/C(CC(=O)Nc1ccc(C)cc1C)=N\NC(=O)C(C)C	-36.6% (inactive)	–
COC(=O)c1nc(NC(=O)c2ccccc2)n[nH]1	7.37% (inactive)	–
CC(Oc1ccc(Cl)cc1Cl)C(=O)/C=C/N(C)C (stereo not given)	-4.84% (inactive)	–
Cc1cc(OCC(=O)NCC(O)c2ccccc2)c2c(C)c(C)c(=O)oc2c1 (stereo not given)	29.2% (inactive)	–
Cc1ccccc1N1CCN(CC(=O)NCc2ccc(Cl)cc2)CC1	27.3% (inactive)	–
CCCc1cc(=O)oc2c(C)c(OC(C)C(=O)NCC(O)c3ccccc3)ccc12 (stereo not given)	4.93% (inactive)	–
CCOC(=O)c1cccc(NS(=O)(=O)c2c(C(=O)N3CCCCCC3)c(C)n(C)c2C)c1	-17.4% (inactive)	–
Cc1ccc(C(=O)Nc2nnc(-c3cccs3)s2)cc1C	1.53% (inactive)	–
CN(C)C(=O)c1ccc(NC(=O)c2ccccc2-c2ccccc2)cc1	-1.38% (inactive)	–
Cc1cccc(/C=N/NC(=O)CNc2cccc3ccccc23)n1	–	14.1 µM (active)
Cc1cc(C(=O)COC(=O)C2CC2)c(C)n1-c1ccc(F)cc1	6.95% (inactive)	–
COc1cccc(C(O)c2nc3ccccc3n2C)c1 (stereo not given)	-0.976% (inactive)	–
O=C(c1ccc(Cl)cc1)n1cnc2ccccc21	-14.8% (inactive)	–
O=C(NCCc1c[nH]c2ccccc12)C(=O)NCC1CCCO1 (stereo not given)	27.4% (inactive)	–
CC(C)CC(=O)Nc1ccc(Cc2ccncc2)cc1	9.55% (inactive)	–
O=C(O)C1CCCN1C1=NS(=O)(=O)c2ccccc21 (stereo not given)	-12.2% (inactive)	–
COc1ccc(S(=O)(=O)NCCOc2ccccc2)cc1F	29.1% (inactive)	–
COc1ccc(-c2c(-c3ccc(OC)cc3O)nc(C)nc2C(F)(F)F)cc1	-5.38% (inactive)	–
O=C(NCc1ccccc1)C(c1cccnc1)N(C(=O)c1csnn1)c1ccc(F)cc1 (stereo not given)	22.6% (inactive)	–
Oc1cccc(C2c3[nH]c4ccccc4c3CCN2Cc2cnn(-c3ccccc3)c2)c1 (stereo not given)	17.3% (inactive)	–
CC(=O)OCC(=O)[C@@]1(O)CCC2C3CCC4=CC(=O)CC[C@@]4(C)[C@]3(F)C(O)C[C@]21C (stereo not given in full)	24.6% (inactive)	–
Fc1ccc(COc2cccc(-c3n[nH]c(=S)o3)c2)cc1	–	11.2 µM (active)
CCNS(=O)(=O)c1ccc(CCC(=O)N2CCN(c3ccc(OC)cc3)CC2)cc1	9.28% (inactive)	–
O=C(NCCc1ccccn1)c1nc(Cn2cc([N+](=O)[O-])cn2)no1	-0.758% (inactive)	–

SMILES	activity change, negative = inhibition	Potency
O=C1CCNCCN1[C@H](CO)Cc1ccccc1	-13.7% (inactive)	–
CCOc1ccc(-n2c(SCC(=O)OC)nc3sc4c(c3c2=O)CCN(C)C4)cc1	2.83% (inactive)	–
O=C(CN1C(=O)COc2ccc(Cl)cc21)N1CCOCC1	-30.2% (inactive)	–
COc1cc(NC(=O)CCS(=O)(=O)c2ccc3c(c2)oc(=O)n3C)cc(OC)c1	10.4% (inactive)	–
CCOC(=O)CCCN1CC(O)=C(c2nc3ccccc3s2)C1=N	20.7% (inactive)	–
Cc1ccc(NC(=O)C2CCCN2C(=O)OCc2ccccc2)cc1C (stereo not given)	3.47% (inactive)	–
Cc1ccc(C(=O)N/C(=C\c2ccc(F)cc2)C(=O)NCCN2CCOCC2)cc1	-1.59% (inactive)	–
CC1(C)C2CC=C(/C=N/NC(=O)C3CC3)C1C2 (stereo not given)	3.41% (inactive)	–
Cc1ccc(CS(=O)(=O)c2ncc(Cl)c(C(=O)Nc3nnc(C)s3)n2)cc1	–	14.1 µM (active)
CCOC(=O)NN1C(=O)c2ccccc2NC1c1cccc(O)c1 (stereo not given)	16.3% (inactive)	–
O=C(CN1C(=O)CSC1=O)N1CCCC(Nc2ccc(F)cc2)C1 (stereo not given)	18% (inactive)	–
COc1ccccc1CNC(=O)C1CCN(S(=O)(=O)c2ccc3c(c2)OCCO3)CC1	-14.7% (inactive)	–
COc1ccc(-c2csc(NC(=O)c3ccc(N4C(=O)CCC4=O)cc3)n2)cc1OC	-0.539% (inactive)	–
Cc1cccnc1CCNC(=O)C1CCC(=O)N(Cc2cccc(F)c2)C1 (stereo not given)	0.715% (inactive)	–
Cn1nnc(NC(=O)CSc2ncn[nH]2)n1	24.3% (inactive)	–
O=C(Nc1ccc(N2CCCC2=O)cc1)c1cncc(Br)c1	-16.2% (inactive)	–
S=C(c1ccc(-c2ccccc2)o1)N1CCCCC1	–	10 µM (active)
Oc1ccc(/C=N/NC2=NCCCCC2)c(O)c1	–	11.2 µM (active)
O=C(O)c1ccc2c(c1)C(=O)N(c1ccc(/C=C/C(=O)c3ccccc3)cc1)C2=O	-43.4% (inactive)	–
CS(=O)(=O)N(CC(=O)N1CCCCCC1)c1cccc(Cl)c1Cl	-20.8% (inactive)	–
CSc1ccc(CCNC(=O)CS(=O)(=O)Cc2nc(-c3ccccc3F)oc2C)cc1	-13.9% (inactive)	–
CCSCc1nc(N)nc(NCCc2ccccc2)n1	-4.9% (inactive)	–
CCSc1nc2sc3c(c2c(=O)[nH]1)CC(C)(C)OC3	-2.33% (inactive)	–
Cc1ccsc1/C=N/Nc1ccc(Cl)nn1	-20.8% (inactive)	–
N#Cc1ccccc1NC(=O)COc1c(Br)cc(Br)c2cccnc12	–	12.6 µM (active)
CCOc1ccccc1N1CN(Cc2ccccc2)CNC1=S	–	4.47 µM (active)
CCN1CCCC1CNC(=O)c1cc2c(=O)n(C)c3ccccc3c2n1C (stereo not given)	–	3.98 µM (active)

SMILES	activity change, negative = inhibition	Potency
C[C@H](NC(=O)c1nc[nH]c1C(=O)NCC(=O)OC(C)(C)C)C(=O)OCc1ccccc1	–	11.2 µM (active)
COc1ccc(-c2cc(=O)c3c(O)cc(O[C@@H]4O[C@H](CO[C@@H]5O[C@@H](C)[C@H](O)[C@@H](O)[C@H]5O)[C@@H](O)[C@H](O)[C@H]4O)cc3o2)cc1O	1.9% (inactive)	–
COCCN1CCN(C(=O)c2cc(COc3ccc(F)cc3Cl)on2)CC1	4.15% (inactive)	–
CCOC(=O)Cn1c(SC)nc2sc3c(c2c1=O)CC(C)(C)OC3	5.51% (inactive)	–
Cc1ccc(NC(=O)CSc2cccc3cccnc23)c(C)c1	–	10 µM (active)
COc1ccc(C/C(C)=N/NC(=O)c2ccncc2)cc1	-26.7% (inactive)	–
COc1ccc(CNS(=O)(=O)c2ccc(-c3cnc(C4CC4)o3)cc2)cc1	20.5% (inactive)	–
Cc1cc(F)ccc1NC(=S)NCCc1ccccc1	–	5.62 µM (active)
COC(=O)c1ccccc1NC(=O)c1cncc(Br)c1	-5.09% (inactive)	–
CN1CCN(C(=O)c2ccccc2NC(=O)COc2ccccc2Cl)CC1	7.86% (inactive)	–
CC(C)CC(=O)c1c[nH]c(C(=O)NCc2ccccc2)c1	3.37% (inactive)	–
COc1ccc2nc(C)cc(Nc3cccc(C(=O)O)c3)c2c1	34.5% (inactive)	–
O=C(CN(C(=O)c1csnn1)c1cccc(Cl)c1)NC1CCCC1	0.687% (inactive)	–
CCOC(=O)c1sc2nc(C)[nH]c(=O)c2c1C	18.3% (inactive)	–
CCc1cccc(C)c1NC(=S)N(CCCN1CCN(C)CC1)Cc1cccs1	-5.96% (inactive)	–
CC1CN/C(=C\C(=O)c2ccc(Br)cc2)C(=O)N1 (stereo not given)	–	12.6 µM (active)
NC(=O)C1CCN(C(=O)c2ccc3c(=O)n(Cc4cccc(Br)c4)c(=S)[nH]c3c2)CC1	5.31% (inactive)	–
O=C(CN(C(=O)CCC(=O)Nc1nccs1)c1ccc(F)cc1)NCc1ccc2c(c1)OCO2	32.5% (inactive)	–
Cc1ccc(S(=O)(=O)CC(=O)Nc2nnc(C)s2)cc1	6.36% (inactive)	–
CCN(CC)CCN(C(=O)c1ccc(S(=O)(=O)N2CCOCC2)cc1)c1nc2cc3c(cc2s1)OCCO3	22.5% (inactive)	–
Cc1cc(NC(=O)CCC2COc3ccccc3O2)no1 (stereo not given)	39.4% (inactive)	–
C/C(=N\Nc1nc(Nc2ccccc2)nc(N2CCOCC2)n1)c1cccs1	–	14.1 µM (active)
Cc1c(Cl)cccc1NC(=O)CCC(=O)N/N=C/c1ccco1	4.27% (inactive)	–
FC(F)(F)c1nc2ccccc2nc1N/N=C/c1ccc(Cl)cc1	–	5.62 µM (active)
